Experimental findings from the supplement of paper PMC6555819 are described below.

Common to all, as to assay: PBM binding z-score (relative to random genomic background probes); higher = stronger binding; sequences stand for … in GC…GCGATTGACAGCGTAGAATGAAGG
For test [1], the system named is PPARg:RXRa DBDmut IVT, anti-RXR (DBD mutation: RXRa K156A/R161A, NR concentration 270 nM, RXRa partner concentration 90 nM). The procedure, abridged: (§1)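 Custom Agilent 4×180K protein-binding microarrays carried double-stranded probes. Their 34-nt variable regions held direct-repeat seeds, single-nucleotide variants, half-site ablations and random human genomic background sequences. Arrays were incubated 1 h with ligand-free nuclear receptor dimers in PBS pH 7.4, 2% milk, 0.02% Triton X-100, 1 mM DTT, 0.2 mg/mL BSA and 0.4 mg/ml salmon testes DNA. Antibodies against each partner (one per run) detected binding, and scanned fluorescence was regression-normalized. Binding z-scores use random background probes as reference.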

The subject of test [2] is PPARg:RXRa IVT, anti-PPARg (NR concentration 270 nM, RXRa partner concentration 90 nM). Put shortly:
as §1

Test [3] concerns PPARg DBDmut:RXRa IVT, anti-PPARg (DBD mutation: PPARg1 K132A/R137A, NR concentration 270 nM, RXRa partner concentration 90 nM). Put shortly:
as §1

The subject of test [4] is PPARg DBDmut IVT, anti-PPARg (DBD mutation: PPARg1 K132A/R137A, NR concentration 270 nM). Put shortly: as §1
Test [5] concerns PPARg homodimer (NR concentration 180 nM). The procedure, abridged:
as §1

Test [6] deals with PXR:RXRa (NR concentration 270 nM, RXRa partner concentration 90 nM). Put shortly:
as §1

The subject of test [7] is PXR homodimer (NR concentration 270 nM). The procedure, abridged:
as §1

Test [8] has as its system RARa:RXR (NR concentration 270 nM, RXRa partner concentration 90 nM). The procedure, abridged: as §1
Test [9] has as its system RARa homodimer (NR concentration 270 nM). The procedure, abridged: as §1
In test [10] the test system is RARb:RXRa (NR concentration 270 nM, RXRa partner concentration 90 nM). Put shortly:
as §1

Consider CCTAGCAGGCCCGGGTCACTCAAGCATTTCGCTT, for which the PBM binding z-score in test [1] is -0.956; in [2], -0.289; in test [3], -1.26; in test [4], -1.82; in test [5], 0.788; in test [6], 1.78. For the same sequence, the PBM binding z-score is -0.484 in [7], 2.49 in test [8], -0.473 in [9] and 1.63 in test [10].
As for ACTCACGGGTCAACGAGGTTATAGCACGCGTATA, the PBM binding z-score came out at 1.79 in [1]; 2.88 in test [2]; 0.756 in test [3]; 1.16 in [4]; 4.09 in test [5]; 5.33 in test [6]. Also, the PBM binding z-score amounted to 4.27 in test [7], 5.51 in test [8], 1.43 in test [9] and 4.27 in test [10].
With GCTGGTAGGTCAGGTTGGTCAGCTAACGGGTACG, the PBM binding z-score was 3.54 in [1]; 3.65 in test [2]; -0.271 in [3]; 0.163 in test [4]; 1.32 in [5]; 0.581 in test [6]. Besides, the PBM binding z-score was 0.431 in [7], 0.986 in test [8], 0.462 in test [9] and 3.16 in test [10].
With TTACCAAGGTGAGCTGAGCTCGTTGATCCAACTC, the PBM binding z-score in [1] is 0.946; in test [2] it was 1.2; in test [3], 0.0399; in test [4] it was 0.147; in [5], -0.967; in test [6], -0.427. The PBM binding z-score in test [7] is -0.854; in test [8], 0.0745; in test [9] it was -1.22; in [10], 0.907.
Regarding CTCGAAAGGTCGGTTGAGGTGATTATACGGATAA, the PBM binding z-score in test [1] stood at 0.246; in test [2] it was 0.642; in [3], 0.351; in [4] it was 0.785; in [5], 1.2; in test [6] it was 3.74. For the same sequence, the PBM binding z-score in test [7] turned out to be 0.3; in test [8] it was 2.2; in test [9], 0.287; in [10], 2.85.
Take TCTTGTAGCTCAAAGGTTAAGAAAGCCGAAGCCT: the PBM binding z-score in test [1] is 1.21; in test [2] it was 1.99; in test [3], 0.0313; in test [4], -0.321; in test [5], 0.397; in [6], 1.27. Moreover, the PBM binding z-score in [7] is -0.227; in test [8], 1.83; in test [9] it was -0.437; in test [10], 1.61.
Regarding GCCACTGGGGCATCAGCAGGTTACCATAACTTAA, the PBM binding z-score in [1] is 4.53; in test [2] it was 4.92; in test [3], -0.157; in test [4] it was -0.59; in test [5], 0.0359; in test [6], -0.0612. Also, the PBM binding z-score in [7] was -0.589; in [8], 0.475; in test [9] it was -0.576; in test [10], 0.955.
As for TCGAGTAGATTACCAATGGGGCATTCAGCTTTCT, the PBM binding z-score in test [1] is 0.795; in test [2], -0.396; in test [3], -0.19; in [4], -0.114; in test [5], -0.291; in test [6], -0.345. Moreover, the PBM binding z-score in [7] is -0.382; in [8], -0.208; in [9], -0.677; in test [10] it was -0.295.
Consider GCTGCTAGGTCAGTTTGGTCAGCTAACGGGTACG, for which the PBM binding z-score is 2.93 in test [1]; 2 in test [2]; -0.859 in test [3]; -0.221 in [4]; 0.433 in test [5]; 0.0587 in test [6]. Also, the PBM binding z-score in test [7] was -0.275; in [8], 0.504; in test [9], -0.322; in test [10] it was 3.1.
Regarding TCTATTAGTAGATTAGGGCAACCGAAACAGCGGA, the PBM binding z-score stood at 2.26 in test [1]; 1.17 in test [2]; 0.69 in [3]; 0.0955 in test [4]; 0.0523 in test [5]; 0.229 in test [6]. In addition, the PBM binding z-score in test [7] turned out to be 0.0465; in test [8], 0.245; in test [9] it was 0.073; in [10], 0.344.
Take TCTATTAGTTGAACGGCAACCGACGAGTCCGTTT: the PBM binding z-score in [1] was found to be 2.15; in [2], 0.0618; in test [3], 0.259; in test [4], 0.73; in [5], 0.735; in [6], 0.661. In addition, the PBM binding z-score in [7] turned out to be 0.768; in test [8], 0.372; in test [9] it was 0.868; in [10] it was 0.424.
Regarding CGTCCAAGGTCATAGGAGGTCAGCGAAGACAGAT, the PBM binding z-score is 3.34 in test [1]; 4.77 in [2]; 0.336 in [3]; -0.611 in [4]; 4.47 in test [5]; 7.04 in test [6]. The PBM binding z-score turned out to be 3.83 in [7], 6.41 in test [8], 2.5 in test [9] and 5.66 in [10].
